In PubChem BioAssay (EPA / NIEHS):
Records with an inconclusive call do not appear. The source made the active and inactive calls. Rule for the calls: active = hit-call score of the fitted dose curve at least 0.9, where 1 is the maximum; inconclusive = response in the unintended direction; inactive = score below 0.9.

biological target: human Vitamin D Receptor (VDR), VDR (gene 7421) (UniProt P11473); assay: ATG_VDR_TRANS: Attagene TRANS-FACTORIAL HepG2 Assay for human Vitamin D Receptor (VDR) (AID 2283022)
Sequence (P11473 whole entry, looked up, the tested form may be a part): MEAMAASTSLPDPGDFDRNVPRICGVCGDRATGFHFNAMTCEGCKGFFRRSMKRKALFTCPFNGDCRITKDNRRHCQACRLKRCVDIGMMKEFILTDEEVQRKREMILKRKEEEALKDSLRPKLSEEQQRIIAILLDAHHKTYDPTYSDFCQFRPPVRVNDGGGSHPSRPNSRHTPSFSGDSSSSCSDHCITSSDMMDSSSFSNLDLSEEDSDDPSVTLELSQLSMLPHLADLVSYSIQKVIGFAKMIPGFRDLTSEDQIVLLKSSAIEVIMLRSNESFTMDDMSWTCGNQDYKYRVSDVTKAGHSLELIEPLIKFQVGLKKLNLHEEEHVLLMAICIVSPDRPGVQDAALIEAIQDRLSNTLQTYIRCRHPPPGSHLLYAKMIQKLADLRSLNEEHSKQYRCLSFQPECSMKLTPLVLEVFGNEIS
Method in brief: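 HepG2 cells were transiently transfected with GAL4-UAS reporter units and a chimeric VDR-Gal4 construct, then dosed for 24 hours. Reporter mRNA was quantified by RT-PCR, fluorescent labeling, HpaI digestion and capillary electrophoresis; gain of signal analysed vs DMSO.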

**Q.** `c1ccc(N=NNc2ccccc2)cc1` was tested. Which outcome did it give?
**A.** inactive

**Q.** Which outcome does the source give for `O=C(O)Cc1ccccc1` here?
**A.** inactive

**Q.** For `CC1CN1P(=O)(N1CC1C)N1CC1C` (centres undefined), which outcome is on record?
**A.** inactive

**Q.** `CCCCCCCCSC(=O)Oc1cc(Cl)nnc1-c1ccccc1` was tested. Which outcome did it give?
**A.** inactive

**Q.** With `Clc1ccc(C2(Cn3cncn3)CC(Br)CO2)c(Cl)c1` (centres undefined) as the compound, how does the outcome read?
**A.** inactive

**Q.** How did the outcome turn out when `COc1ccccc1OC` was run?
**A.** inactive

**Q.** With `CCc1ccccc1N` as the compound, how does the outcome read?
**A.** inactive

**Q.** How did the outcome turn out when `C[C@@H](Oc1ccc(Cl)cc1Cl)C(=O)O` was run?
**A.** inactive

**Q.** `COc1ccc(C=O)cc1` was tested. Which outcome did it give?
**A.** inactive

**Q.** Which outcome does the source give for `CCc1ccccc1C` here?
**A.** inactive

**Q.** How did the outcome turn out when `COS(=O)(=O)c1ccc(C)cc1` was run?
**A.** inactive

**Q.** How did the outcome turn out when `C=CC(=O)N(C)C` was run?
**A.** inactive

**Q.** For `N#CN=C(N)N`, which outcome is on record?
**A.** inactive

**Q.** How did the outcome turn out when `Nc1ccc(N=Nc2ccc(-c3ccc(N=Nc4c(S(=O)(=O)O)cc5cc(S(=O)(=O)O)c(N=Nc6ccccc6)c(O)c5c4N)cc3)cc2)c(N)c1` was run?
**A.** inactive

**Q.** For `O=C(Cc1ccccc1)c1ccccc1`, which outcome is on record?
**A.** inactive

**Q.** `CC(C)C1CCC(Cc2ccc(Cl)cc2)C1(O)Cn1cncn1` (centres undefined) was tested. Which outcome did it give?
**A.** inactive

**Q.** For `Fc1ccc(C2(Cn3cncn3)OC2c2ccccc2Cl)cc1` (centres undefined), which outcome is on record?
**A.** inactive

**Q.** For `CC(=[OH+])/C=C(/C)[O-].CC(=[OH+])/C=C(/C)[O-].CC(=[OH+])/C=C(/C)[O-].[Al]`, which outcome is on record?
**A.** inactive

**Q.** `CC(=O)C=C(C)C` was tested. Which outcome did it give?
**A.** inactive

**Q.** With `CCC1(c2ccc(N)cc2)CCC(=O)NC1=O` (centres undefined) as the compound, how does the outcome read?
**A.** inactive

**Q.** With `COc1cccc(C=O)c1` as the compound, how does the outcome read?
**A.** inactive

**Q.** With `COP(=O)(OC)OC` as the compound, how does the outcome read?
**A.** inactive

**Q.** How did the outcome turn out when `C1CCC(NC2CCCCC2)CC1` was run?
**A.** inactive

**Q.** With `CCC[CH2][Sn]([CH2]CCC)([CH2]CCC)[O]C(=O)c1ccccc1` as the compound, how does the outcome read?
**A.** inactive

**Q.** Which outcome does the source give for `ClCc1cccnc1` here?
**A.** inactive

**Q.** `C[C@H]1O[C@@H](O[C@H]2[C@@H](O)C[C@H](O[C@H]3[C@@H](O)C[C@H](O[C@H]4CC[C@@]5(C)[C@H](CC[C@@H]6[C@@H]5CC[C@]5(C)[C@@H](C7=CC(=O)OC7)CC[C@]65O)C4)O[C@@H]3C)O[C@@H]2C)C[C@H](O)[C@@H]1O` was tested. Which outcome did it give?
**A.** inactive

**Q.** Which outcome does the source give for `N#CCc1ccc(Cl)cc1` here?
**A.** inactive

**Q.** How did the outcome turn out when `O=C(CCl)CCl` was run?
**A.** inactive

**Q.** How did the outcome turn out when `COc1cc2c(cc1OC)[C@@]13CCN4CC5=CCO[C@H]6CC(=O)N2[C@H]1[C@H]6[C@H]5C[C@H]43` was run?
**A.** inactive

**Q.** `CCC(=O)c1ccccc1` was tested. Which outcome did it give?
**A.** inactive

**Q.** For `CCCCOCCOC(C)=O`, which outcome is on record?
**A.** inactive

**Q.** Which outcome does the source give for `CCOC(=O)Nc1cccc(OC(=O)Nc2ccccc2)c1` here?
**A.** inactive

**Q.** For `CC1(C)CCC(Cc2ccc(Cl)cc2)C1(O)Cn1cncn1` (centres undefined), which outcome is on record?
**A.** inactive

**Q.** `O=C/C=C/c1ccccc1` was tested. Which outcome did it give?
**A.** inactive

**Q.** With `C=CC#N` as the compound, how does the outcome read?
**A.** inactive

**Q.** Which outcome does the source give for `ClCc1ccccn1` here?
**A.** inactive

**Q.** How did the outcome turn out when `CC(=O)c1cc(C(C)(C)C)cc2c1CCC2(C)C` was run?
**A.** inactive

**Q.** `Nc1cccc(Cl)c1` was tested. Which outcome did it give?
**A.** inactive

**Q.** For `CCC(C)c1cccc(C(C)CC)c1O` (centres undefined), which outcome is on record?
**A.** inactive
